# PubChem BioAssay (NCI)
# About 83,000 compounds went through this panel and 20% of them were active in at least one assay; those are over-represented in the sample as a whole.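 Each cell line was grown in a 96-well plate and treated with one concentration of compound for 48 hours. Values below 10 were considered active.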 Unmarked numbers belong to inactive results. Active and inactive are the calls of the source.
# Tests used:
# Assay in all cases: NCI-60 one-dose screen, 48 h (100 = growth as untreated, 0 = no growth, -100 = all killed)
# NCI-H23 lung = settings: 10 µM unless noted
# NCI-H226 lung = settings: 10 µM unless noted
# NCI-H322M lung = settings: 10 µM unless noted
# HOP-62 NSCLC = settings: 10 µM unless noted
# HOP-92 NSCLC = settings: 10 µM
# NCI-H522 lung = settings: 10 µM unless noted
# A549/ATCC NSCLC = settings: 10 µM unless noted
# 786-0 renal = settings: 10 µM unless noted
# DU-145 prostate = settings: 10 µM unless noted
# K-562 leukemia = settings: 10 µM unless noted
# MALME-3M melanoma = settings: 10 µM unless noted
# MDA-MB-231 breast = settings: 10 µM unless noted
# SF-268 CNS = settings: 10 µM unless noted
# SF-295 CNS = settings: 10 µM unless noted
# SF-539 CNS = settings: 10 µM unless noted
# UACC-257 melanoma = settings: 10 µM unless noted
# NCI-H460 lung = settings: 10 µM unless noted
# COLO 205 colon = settings: 10 µM unless noted
# RXF 393 renal = settings: 10 µM unless noted
# M14 melanoma = settings: 10 µM unless noted
SMILES,growth (NCI-H23 lung),growth (NCI-H226 lung) [%],growth (NCI-H322M lung) [%],growth (HOP-62 NSCLC) [%],growth (HOP-92 NSCLC) [%],growth (NCI-H522 lung),growth (A549/ATCC NSCLC) [%],growth (786-0 renal) [%],growth (DU-145 prostate) [%],growth (K-562 leukemia) [%],growth (MALME-3M melanoma) [%],growth (MDA-MB-231 breast) [%],growth (SF-268 CNS) [%],growth (SF-295 CNS) [%],growth (SF-539 CNS),growth (UACC-257 melanoma) [%],growth (NCI-H460 lung) [%],growth (COLO 205 colon),growth (RXF 393 renal) [%],growth (M14 melanoma) [%]
c1ccc(C(c2nc3ncncc3[nH]2)N2CSc3nc4ccccc4n3C2)cc1 (stereo unspecified),107%,98.7,106,96.6,91.5,98.2%,107,101,110,96.5,81.1,98.9,98.1,101,95.3%,104,–,–,–,–
Cc1ccc2sc3c(c2c1)OC(N)=C(C#N)C3c1ccc(Cl)cc1 (stereo unspecified),86.2%,68,99,79.6,–,58.2%,–,102,76.8,–,71.5,65.2,89.3,74,70.8%,89.8,56.2,96.7%,50.6,64.5
CCn1c2ccccc2c2cc(-n3nncc3-c3ccccc3)ccc21,7.25% (active),47.8,45.1,66,57.8,4.55% (active),24.5,31.6,13.3,10.3,56.3,27.2,35.2,15.7,-17.7% (active),85.4,–,-10.9% (active),–,–
C#CCOc1ccc(/C=N\Nc2nc(-c3ccc(C)cc3)cs2)cc1OC,87.2%,86.8,92.2,98.5,–,74.5%,–,99.2,85.3,69.6,116,88.6,102,92.4,96.4%,93.3,95.5,94.6%,–,–
Clc1ccc(N/N=c2/oc3ccccc3cc2-c2cc3ccccc3[nH]2)cc1,64.4%,77.7,78.6,75.9,–,77.1%,–,87.7,88.6,67,55.3,67.1,85.1,71,87.3%,84.1,85.2,–,76,66.5
C=C(C)[C@@H]1CC[C@]2(C(=O)NCCCCCN(CCC#N)CCC#N)CC[C@]3(C)[C@H](CC[C@@H]4[C@@]5(C)CCC(=O)C(C)(C)[C@@H]5CC[C@]43C)[C@@H]12,95.3%,92.8,116,82.6,–,–,90.9,92,96.2,96.9,119,107,81.5,99.6,101%,103,87.5,111%,58.2,97.6
